Unmarked numbers belong to inactive results. Inconclusive results are not listed. Entries that show only a call come without a potency. Active and inactive are the calls of the source. Unless noted, calls follow the shape of the dose curve; as a rule, active = well fitted curve in the direction sought with a large enough effect in the repeat runs; inconclusive = weak or mixed curves; inactive = no such curve, though single readings can be large; an effect the other way counts as inactive or inconclusive.
Key:
[1] = qHTS assay to identify small molecule agonists of the estrogen related receptor signaling pathway with the pleiotropic PPARgamma coactivator (PGC) from Tox21 10K library (AID 1224842); also: nearly all actives have a fitted effect of over 15% in size
In short: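 PGC/ERR reporter cells (NTP line) were seeded 2,000 per well, rested 6 h at 37 C/5% CO2, then pin-dosed with compounds in DMSO for 18 h at 37 C; luciferase read by One-Glo luminescence after 30 min at room temperature.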

[2] = target: Thyrotropin receptor (Homo sapiens) (UniProt P16473); test: qHTS assay to identify small molecule agonists of the thyroid stimulating hormone receptor (TSHR) signaling pathway (AID 1224843; calls by dose curve; also: nearly all actives have a fitted effect of over 45% in size)
Sequence of Thyrotropin receptor (Homo sapiens) (P16473 whole entry, looked up): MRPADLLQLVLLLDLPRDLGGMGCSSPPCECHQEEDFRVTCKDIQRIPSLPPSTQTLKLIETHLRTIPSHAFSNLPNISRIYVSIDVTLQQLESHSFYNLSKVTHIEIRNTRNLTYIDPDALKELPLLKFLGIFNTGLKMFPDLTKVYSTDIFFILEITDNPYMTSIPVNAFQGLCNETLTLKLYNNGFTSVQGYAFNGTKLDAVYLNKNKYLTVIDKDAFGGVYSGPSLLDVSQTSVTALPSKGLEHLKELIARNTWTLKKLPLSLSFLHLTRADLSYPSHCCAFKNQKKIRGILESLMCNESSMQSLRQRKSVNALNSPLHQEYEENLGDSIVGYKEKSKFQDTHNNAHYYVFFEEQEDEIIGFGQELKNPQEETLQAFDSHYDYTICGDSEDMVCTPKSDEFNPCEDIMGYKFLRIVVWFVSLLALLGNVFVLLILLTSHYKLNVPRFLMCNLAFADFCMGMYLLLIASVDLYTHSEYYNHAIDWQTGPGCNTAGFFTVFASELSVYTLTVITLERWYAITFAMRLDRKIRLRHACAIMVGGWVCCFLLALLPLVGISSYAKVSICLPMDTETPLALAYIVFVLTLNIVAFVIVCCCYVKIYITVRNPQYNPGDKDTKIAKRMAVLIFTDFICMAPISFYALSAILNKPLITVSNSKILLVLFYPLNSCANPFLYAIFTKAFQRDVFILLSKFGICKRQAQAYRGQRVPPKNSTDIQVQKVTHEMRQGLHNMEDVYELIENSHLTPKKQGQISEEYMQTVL
In short: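 Using 15 concentrations per compound in triplicate, cAMP production was monitored in TSHR-HEK293 cells after 30 min compound incubation at RT; HTRF reagents followed, with fluorescence intensity recorded after 1 h.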

[3] = qHTS assay to identify small molecule agonists of the hypoxia (HIF-1) signaling pathway - cell viability counter screen (AID 1224844; calls by dose curve; also: nearly all actives have a fitted effect of over 50% in size; also: potency is read from the fitted curve at half-maximal effect)
In short: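 Cytotoxicity measured by CellTiter-Glo ATP luminescence in the wells also read for beta-lactamase signal. Cells were HRE-bla ME-180 (2,000/well, 0.5% dialyzed FBS), exposed to compounds for 17 h at 37C.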

[4] = qHTS assay to identify small molecule agonists of the hypoxia (HIF-1) signaling pathway (AID 1224846; active = well fitted activation curve with a large enough effect in the signal ratio in the repeat runs, not every such curve was filed as active; the % refers to the signal ratio)
In short: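 Compounds added to ME-180 cells carrying hypoxia-response-element beta-lactamase reporter (0.5% dialyzed FBS, 5 h preplating), 17 h at 37C; agonist activity detected by CCF4-AM B/G FRET read-out.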

[5] = qHTS assay to identify small molecule agonists of H2AX - cell viability counter screen (AID 1224847; calls by dose curve; also: top concentration of the series differs between compounds; nearly all actives have a fitted effect of over 30% in size)
In short: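 Cytotoxicity counter screen in wild-type CHO-K1 cells: a 3 hr compound treatment at 37C across 15 concentrations, followed by CellTiter-Glo luminescence to gauge viable cells.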

[6] = qHTS assay to identify small molecule antagonists of the estrogen related receptor (ERR) signaling pathway from Tox21 library (AID 1224848); also: nearly all actives have a fitted effect of over 50% in size; also: potency is read from the fitted curve at half-maximal effect
In short: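 Tox21 10K compounds in DMSO tested for ERR pathway antagonism in NTP's ERR cell line; 18 h, 37 C exposure; ONE-Glo luminescence.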

[7] = qHTS assay to identify small molecule agonists of the estrogen related receptor (ERR) signaling pathway from Tox21 library (AID 1224849; calls by dose curve; also: nearly all actives have a fitted effect of over 15% in size); settings: ERR reporter cell line, ONE-Glo luciferase, 18 h; at 92.4 µM (top of the series) unless noted
In short: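 Luminescent agonist read-out (One-Glo, 30-minute room-temperature incubation) following 18-hour compound treatment at 37 C of the ERR cell line, which had been plated 6 hours before dosing.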

[8] = qHTS RealTime-Glo MT Cell Viability Assay in HepG2 cells - 24 hour (AID 1224867); also: nearly all actives have a fitted effect of over 50% in size
In short: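 Compound treatment began 5 h after plating HepG2 cells (600/well) with NanoLuc luciferase and prosubstrate. Plates stayed at 37 C for 40 h; luminescence was captured at six time points, 0 h through 40 h.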

[9] = qHTS RealTime-Glo MT Cell Viability Assay in HEK293 cells - 32 hour (AID 1224868); also: nearly all actives have a fitted effect of over 50% in size; also: potency is read from the fitted curve at half-maximal effect
In short: (§1)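 Quantitative high-throughput screen of the Tox21 10K library in HEK293: cells and RealTime-Glo reagents plated together, compound added at 5 h, luminescence monitored through 40 h at 37 C.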

[10] = A CellTox Green Cytotoxicity Assay to monitor cytotoxicity in HEK293 cells - 0 hour (AID 1224869); also: nearly all actives have a fitted effect of over 50% in size
In short: (§2)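 Fluorescence from a DNA-binding dye excluded by viable cells was measured repeatedly in the same HEK293 wells (600 cells/well) during continuous compound exposure at 37 C. Each assay gives one read point: 0, 8, 16, 24, 32 or 40 h.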

[11] = qHTS RealTime-Glo MT Cell Viability Assay in HepG2 cells - 40 hour (AID 1224870); also: nearly all actives have a fitted effect of over 50% in size
In short: (§3)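 HepG2 cells mixed with RealTime-Glo MT reagents (NanoLuc plus cell-permeant prosubstrate) were seeded at 600 cells/well, incubated 5 h at 37 C/5% CO2, then pinned with compounds in DMSO; nonlytic luminescence tracked viability during 40 h treatment.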

[12] = A CellTox Green Cytotoxicity Assay to monitor cytotoxicity in HEK293 cells - 40 hour (AID 1224871); also: nearly all actives have a fitted effect of over 45% in size; also: potency is read from the fitted curve at half-maximal effect
In short: as §2

[13] = qHTS RealTime-Glo MT Cell Viability Assay in HEK293 cells - 16 hour (AID 1224872); also: nearly all actives have a fitted effect of over 50% in size; also: potency is read from the fitted curve at half-maximal effect
In short: as §1

[14] = qHTS RealTime-Glo MT Cell Viability Assay in HepG2 cells - 8 hour (AID 1224873); also: nearly all actives have a fitted effect of over 55% in size
In short: as §3

[15] = target: Nuclear receptor subfamily 1 group I member 3 (Homo sapiens) (UniProt Q14994); test: qHTS assay to identify small molecule antagonists of the constitutive androstane receptor (CAR) signaling pathway (AID 1224838);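 also: HepG2 cells stably expressing hCAR with CYP2B6 luciferase reporter stimulated by CITCO; nearly all actives have a fitted effect of over 40% in size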; also: potency is read from the fitted curve at half-maximal effect
Sequence of Nuclear receptor subfamily 1 group I member 3 (Homo sapiens) (Q14994 whole entry, looked up): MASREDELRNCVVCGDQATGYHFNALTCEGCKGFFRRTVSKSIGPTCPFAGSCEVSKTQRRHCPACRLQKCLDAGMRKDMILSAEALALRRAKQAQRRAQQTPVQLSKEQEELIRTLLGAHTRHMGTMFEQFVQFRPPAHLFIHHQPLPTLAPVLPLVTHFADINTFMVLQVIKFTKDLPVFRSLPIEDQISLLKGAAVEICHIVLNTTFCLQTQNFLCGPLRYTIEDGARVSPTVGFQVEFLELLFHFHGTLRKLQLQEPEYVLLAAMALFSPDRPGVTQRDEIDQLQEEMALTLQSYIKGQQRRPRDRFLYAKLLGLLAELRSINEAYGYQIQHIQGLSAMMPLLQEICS
In short: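 Antagonism measured as luciferase signal (ONE-Glo, 30 min, room temperature) in CAR-stimulated cells: HepG2-CYP2B6-hCAR double-stable line exposed 24 hr at 37 C to compound in a 15-point series plus 50 nM CITCO.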

[16] = target: Nuclear receptor subfamily 1 group I member 3 (Homo sapiens) (UniProt Q14994); test: qHTS assay to identify small molecule agonists of the constitutive androstane receptor (CAR) signaling pathway (AID 1224839); also: nearly all actives have a fitted effect of over 15% in size; also: potency is read from the fitted curve at half-maximal effect;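 as to activation: HepG2 cells stably carrying human CAR and a CYP2B6 luciferase reporter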
In short: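 Cells were plated and incubated 4 hrs, then dosed with compounds at 15 concentrations. PK11195 was added to 0.75 uM final. After 24 hrs at 37 C, luciferase luminescence was measured.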

[17] = qHTS assay to identify small molecule antagonists of the estrogen related receptor signaling pathway with the pleiotropic PPARgamma coactivator (PGC) from Tox21 10K library - cell viability counter screen (AID 1224840; active = well fitted cell-killing curve with a large enough effect in the repeat runs, not every such curve was filed as active; also: nearly all actives have a fitted effect of over 40% in size)
In short: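 Counter-screen for cytotoxicity: after 17.5 h compound exposure at 37 C, CellTiter-Fluor reagent added to PGC/ERR cells for 30 min and fluorescence read. Cells were seeded at 2,000 per well 6 h before dosing.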

[18] = qHTS assay to identify small molecule antagonists of the estrogen related receptor signaling pathway with the pleiotropic PPARgamma coactivator (PGC) from Tox21 10K library (AID 1224841; call rule not given here)
In short: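 Luminescence (One-Glo, 30 min at room temperature) after 18 h compound treatment at 37 C of PGC/ERR reporter cells plated at 2,000 cells/well and settled 6 h beforehand.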

[19] = qHTS assay to identify small molecule antagonists of the constitutive androstane receptor (CAR) signaling pathway - cell viability counter screen (AID 1224837); also: nearly all actives have a fitted effect of over 45% in size
In short: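 Cytotoxicity counter-screen: CellTiter-Fluor fluorescence after 23 h compound exposure (15-point qHTS) in double-stable HepG2-CYP2B6-hCAR cells, with 50 nM CITCO added.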

[20] = qHTS assay to identify small molecule agonists of H2AX (AID 1224845; active = well fitted activation curve with a large enough effect in the signal ratio in the repeat runs, not every such curve was filed as active; the % refers to the signal ratio)
In short: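 Wild-type CHO-K1 cells plated overnight, then exposed 3 hr at 37C to compounds at 15 concentrations (0.76% DMSO). Lysed, then HTRF anti-pH2AX(S139)-cryptate/anti-H2AX-d2 detection after 24 hr at room temperature; emissions 665 and 620 nm.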

| SMILES | Potency [1] | Potency [2] | Potency [3] | outcome [4] | Potency [5] | Potency [6] | activity change, positive = activation [7] | Potency [8] | Potency [9] | Potency [10] | Potency [11] | Potency [12] | Potency [13] | Potency [14] | Potency [15] | Potency [16] | Potency [17] | Potency [18] | Potency [19] | Potency [20] |
| --- | --- | --- | --- | --- | --- | --- | --- | --- | --- | --- | --- | --- | --- | --- | --- | --- | --- | --- | --- | --- |
| CC(C)(C)c1cc(O)c(C(C)(C)C)cc1O | inactive | inactive | inactive | inactive | inactive | 24.3 µM (active) | -60.5% | inactive | 24.5 µM (active) | inactive | inactive | inactive | 17.4 µM (active) | inactive |  |  |  |  |  |  |
| C=Cc1c(C)c2cc3[nH]c(cc4nc(cc5nc(cc1[nH]2)C(C)=C5CCC(=O)O)C(CCC(=O)O)=C4C)c(C)c3C=C | inactive |  | 19 µM (active) |  | inactive |  | -18% [at 42.5 µM] | inactive | inactive | inactive | inactive | inactive | inactive | inactive | inactive | inactive | inactive | inactive |  |  |
| Nc1nc(N)c(-c2ccccc2)s1 | inactive |  | inactive | inactive | inactive | inactive | 3.26% [at 42.5 µM] | inactive | inactive | inactive | inactive | inactive | inactive | inactive |  |  |  | inactive | inactive | inactive |
| CN1CCN(C2=Nc3cc(Cl)ccc3Nc3ccccc32)CC1 |  | inactive | inactive |  | inactive |  |  |  |  | inactive |  | inactive | inactive | inactive | inactive |  |  |  |  |  |
| O=C(/C=C/c1ccc(O)c(O)c1)O[C@@H]1C[C@](O)(C(=O)O)C[C@@H](O)[C@H]1O |  |  | inactive |  |  |  |  | inactive | inactive | inactive |  | inactive | inactive | inactive |  |  | inactive |  | inactive |  |
| CC(=O)CC(=O)c1ccccc1 |  |  |  | inactive | inactive | inactive | 14.5% | inactive |  | inactive | inactive | inactive | inactive | inactive | 10.9 µM (active) | inactive |  | inactive |  |  |
| CC(C)c1cccc(C(C)C)c1NC(=O)NS(=O)(=O)c1cc(C(C)(C)O)co1 |  | inactive | inactive | inactive | inactive |  |  | inactive | inactive | inactive | inactive | inactive | inactive | inactive |  |  |  |  | inactive | inactive |
| CCc1nn(C2CCCCC2)c2cc(C3(C#N)CCC(C(=O)O)CC3)ccc12 (centres undefined) | inactive | inactive | inactive | inactive | inactive | 48.6 µM (active) | -46.5% | inactive | inactive | inactive | inactive | inactive | inactive | inactive | inactive | inactive |  |  |  |  |
| CCCCc1cc2ccccc2c(OCCN(C)C)n1 |  | inactive |  | inactive |  |  |  | inactive |  | inactive | inactive | 21.3 µM (active) |  | inactive |  |  | inactive |  | inactive | inactive |
| OCCC1CCCCN1 (centres undefined) |  |  | inactive | inactive |  |  |  | inactive | inactive | inactive | inactive | inactive | inactive | inactive |  |  | inactive |  | inactive |  |
| Cc1cc(O)ccc1N |  | inactive |  | inactive |  |  | -16.6% | inactive | 49.2 µM (active) | inactive | inactive | 34.9 µM (active) | 49.2 µM (active) |  | 3.08 µM (active) | inactive |  | inactive |  |  |
| CCCCCCCCCC=O |  | inactive | inactive | inactive | inactive |  |  | inactive | inactive | inactive | inactive | inactive | inactive | inactive |  |  |  |  | inactive | inactive |
| CC(C)NCC(O)COc1ccc(CC(N)=O)cc1 (centres undefined) |  | inactive | inactive |  | inactive |  |  | inactive | inactive | inactive | inactive | inactive | inactive | inactive |  |  | inactive |  | inactive |  |
| CC(C)c1ccccc1C(C)C |  |  | inactive | inactive |  |  |  | inactive | inactive | inactive | inactive | inactive | inactive | inactive |  |  |  |  | inactive |  |
| CC[C@]12CCCN3CCc4c(n(c5ccccc45)C(=O)C1)[C@@H]32 | inactive | inactive |  |  | inactive |  | -17.2% [at 42.5 µM] | inactive | 4.77 µM (active) | inactive | inactive | inactive |  | inactive |  |  | inactive | inactive |  |  |
| COc1ccc([C@@H]2Sc3ccccc3N(CCN(C)C)C(=O)[C@@H]2OC(C)=O)cc1 |  | inactive | 21.3 µM (active) |  | inactive | 16.8 µM (active) | -33.7% [at 42.5 µM] | inactive |  | inactive | inactive | inactive | inactive | inactive |  |  | inactive |  | inactive |  |
| CN(C)C/C=C(/c1ccc(Br)cc1)c1cccnc1 |  |  | inactive |  | inactive |  |  | inactive | inactive | inactive | inactive | inactive | inactive | inactive |  |  | inactive |  | inactive | inactive |
| C[C@@H](C1=C(CCN(C)C)Cc2ccccc21)c1ccccn1 |  |  | inactive | inactive | inactive |  |  | inactive | inactive | inactive | inactive | inactive | inactive | inactive |  |  | inactive |  | inactive | inactive |
| Cc1nc2ccccc2n1Cc1ccc(Cl)cc1 |  |  | inactive | inactive | inactive |  |  | inactive | 1.69 µM (active) | inactive | inactive | inactive | 3.01 µM (active) | inactive | inactive | 11.9 µM (active) | inactive |  |  |  |
| CCC(C)N(C)C(=O)c1cc2ccccc2c(-c2ccccc2Cl)n1 (centres undefined) |  |  | inactive |  | inactive |  |  | inactive |  | inactive | inactive | inactive |  | inactive |  |  |  |  | inactive | inactive |
| C=CC(C)(CCC=C(C)C)OC(=O)c1ccccc1 (centres undefined) |  | inactive | inactive | inactive |  |  |  | inactive | inactive | inactive | inactive |  | inactive | inactive |  |  | inactive |  | inactive |  |
| CC(=O)/C=C/C1C(C)=CCCC1(C)C (centres undefined) |  |  | inactive | inactive |  |  |  | inactive | inactive | inactive | inactive | inactive | inactive | inactive |  |  | inactive |  | inactive | inactive |
| O=S1(=O)N=C(O)c2ccccc21 |  | inactive |  | inactive |  |  |  | inactive | inactive | inactive | inactive | inactive | inactive | inactive |  |  | inactive |  | inactive | inactive |

From PubChem BioAssay (Tox21)
